Assay outcomes: PubChem BioAssay, National Center for Advancing Translational Sciences (NCATS)
PLK1 PBD inh: blocks phosphopeptide binding to human PLK1 polo-box domain | Plk1 PBD binding of FITC phosphopeptide, fluorescence polarization | Potency, µM, for inactives: max response, negative = inhibition, usual class: inhibitors | 360,000 tested, 2.8% active | AID 720504; note: potency is the fitted concentration of half-maximal effect; series mostly up to about 57 µM; nearly all actives have a fitted effect of over 65% in size
Target sequence (P53350 whole entry, looked up, the tested form may be a part): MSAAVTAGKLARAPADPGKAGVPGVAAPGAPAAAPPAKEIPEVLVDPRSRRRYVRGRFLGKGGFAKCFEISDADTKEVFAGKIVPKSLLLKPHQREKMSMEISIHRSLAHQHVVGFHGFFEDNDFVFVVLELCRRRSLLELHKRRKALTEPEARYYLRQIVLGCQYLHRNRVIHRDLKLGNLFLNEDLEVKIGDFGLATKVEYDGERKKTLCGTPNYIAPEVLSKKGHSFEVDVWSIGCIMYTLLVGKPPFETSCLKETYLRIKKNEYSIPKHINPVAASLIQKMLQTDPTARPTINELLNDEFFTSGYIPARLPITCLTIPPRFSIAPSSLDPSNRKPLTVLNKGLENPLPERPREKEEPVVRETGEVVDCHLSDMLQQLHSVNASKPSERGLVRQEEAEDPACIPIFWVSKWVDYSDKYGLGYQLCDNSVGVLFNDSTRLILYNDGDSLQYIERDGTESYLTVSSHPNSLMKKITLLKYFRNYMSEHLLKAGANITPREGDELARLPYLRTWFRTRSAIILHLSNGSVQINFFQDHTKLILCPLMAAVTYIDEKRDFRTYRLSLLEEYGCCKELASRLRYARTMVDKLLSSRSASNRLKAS
GCN5L2 inh: GCN5L2 (KAT2A) acetyltransferase inhibition; GCN5L2 HAT assay, ThioGlo1 CoA-SH fluorescence; 390,000 tested, 0.21% active; Q92830; AID 504327; Potency, µM (doses to about 58.9 µM), for the others: top-dose activity change, negative = inhibition, hits mostly inhibitors; note: potency is the fitted concentration of half-maximal effect
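Fluorescence readout, Ex340nm/Em540nm: ThioGlo1 (50uM final) reacts with free CoA thiol released as 20nM GCN5L2 acetylates H3(1-25) peptide (75uM) using acetyl-CoA (70uM). Compound and enzyme sat 15 min beforehand; 20 min room-temperature reaction.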
GLS inh: blocks human kidney-isoform glutaminase activity. O94925. GLS enzymatic activity, qHTS titration. Potency, µM (doses to about 45.5 µM), for inactives: top-dose activity change, negative = inhibition, hits mostly inhibitors. 410,000 tested, 0.21% active. AID 624170; note: potency is the fitted concentration of half-maximal effect
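Enzyme dispensed in phosphate buffer (45 mM, pH 8.2, 0.02% Tween-20), compounds pinned in, then 1 mM L-glutamine solution and the glutamate oxidase–HRP–Amplex Red mix added; fluorescence read immediately and again after 30 min at room temperature.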
PI4K2A block: PI4K2A (human) kinase inhibition. activity change, negative = inhibition, % at 76.9 µM. AID 1346378. Q9BTU6. 420,000 tested, 0.13% active. purified PI4K2A, ADP-Glo luminescence, 1 h; active compounds read low; in the data active = activity change below about -50%; inconclusive = mostly about -30% to -49%;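 note: -100% = wells without enzyme as full effect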
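In this quantitative HTS, ADP production by PI4K2A was quantified luminescently after 1 h at ambient temperature; 100 microM adenosine served as plate-quality control.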
VDR inh: vitamin D3 receptor (human) inhibition. VDR-SRC2-3 peptide fluorescence polarization, 2 h. Potency, µM, inactives show max response, negative = inhibition, usual class: inhibitors. 400,000 tested, 0.93% active. AID 504847; note: potency is the fitted concentration of half-maximal effect
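VDR–SRC2-3 interaction, FP format. Cmpds 23 nl via pintool, brief spin, 2 h ambient incubation.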
Starred values were filed as active, the others as inactive; i = inactive; ? = inconclusive; · = no result shown; ! = not active in a repeat. The list is not random: actives were taken first. Their share in the collection is about 3.1%. Unless noted, calls come from the whole dose curve; as a rule, active = well fitted curve in the direction sought with a large enough effect; inconclusive = small, poorly fitted or top-dose-only effect, or another doubt; inactive = no such curve, though single readings can be large; an effect the other way counts as inactive or inconclusive. Unless noted, % is set by controls: 0 for no effect and ±100 for the full control effect.

SMILES | PLK1 PBD inh | GCN5L2 inh | GLS inh | PI4K2A block | VDR inh
CCOC(=O)c1c(-c2ccc(F)cc2)csc1NC(=O)C1CC=CCC1C(=O)O (stereo unspecified) | 23.8µM* | -3.7% | -10.3% | -0.1 | ?
CC(=O)Nc1cccc(-c2nc3ccccc3[nH]2)c1 | -1.5% | -0.9% | 0.0% | 2.6 | -16.4%
Cc1ccc(C)n1Cc1ccc(C(=O)O)cc1 | 2.99µM* | 15.8µM* | 7.08µM* | ? | 23.8%
CCOC(=O)C(CC)Sc1nc2c(c(=O)[nH]c(=O)n2C)n1CCc1ccccc1 (stereo unspecified) | 23.8µM* | -3.2% | 8.8% | 5.0 | -20.9%
Cc1c(Cc2ccc3c(c2)OCO3)sc(NC(=O)C2CC2)c1C(N)=O | 3.77µM* | -7.8% | 5.3% | 1.4 | 50.1µM*
Cc1nc2cc(NCc3ccccc3O)ccc2n1Cc1ccccc1 | 3.36µM* | -20.8% | -28.9% | 5.2 | ?
CCCNS(=O)(=O)c1ccc(CCC(=O)N2CCN(CC)CC2)cc1 | -3.7% | -0.5% | 15.9% | 1.4 | 3.8%
Cc1cc(NC(=O)C(C)C)ncc1NC(=O)c1ccccn1 | 26.7µM* | 3.4% | 8.7% | 0.6 | -17.0%
CCOC(=O)N1C(=O)C[C@](Sc2ccc(OC)cc2)(C(=O)N2CCN(c3ncccn3)CC2)[C@H]1c1ccc(OC)cc1 | · | · | · | 0.6 | ·
CCCSc1cc(NCCOC(=O)CCC)c([N+](=O)[O-])c2nonc12 | 16.8µM* | 0.0% | -3.4% | 22.6 | ?
O=c1c2ccccc2sn1-c1ccc(F)cc1 | 2.99µM* | 2µM* | 10µM* | -14.4 | 15.8µM*
O=C(O)CCS(=O)(=O)c1cccc2cccnc12 | -6.5% | ? | 1.0% | -6.2 | -5.2%
Cc1nc(N=Nc2cc(S(=O)(=O)O)c3cc([N+](=O)[O-])cc(S(=O)(=O)O)c3c2)c(COP(=O)(O)O)c(C=O)c1O | · | ? | · | 0.9 | 39.8µM*!
CCc1cccc(C)c1NC(=O)c1cc(S(=O)(=O)N2CCOCC2)cn1C | · | -1.7% | -5.6% | 2.4 | 2.9%
Nc1ccc(C(=O)Nc2ccc3c(O)cc(S(=O)(=O)O)cc3c2)cc1 | -10.6% | · | 6.31µM* | -2.3 | -6.6%
O=C(Nc1nc2cc3c(cc2s1)OCCO3)c1ccncc1 | 21.2µM* | -10.7% | -20.5% | -2.7 | ?
O=C(NCc1ccc(F)cc1)C1CCC(CNS(=O)(=O)c2ccccc2)CC1 (stereo unspecified) | 26.7µM* | 21.4% | -1.1% | 3.3 | ?
O=C(NCc1ccco1)C1CCCN(S(=O)(=O)c2cccs2)C1 (stereo unspecified) | · | · | · | -2.2 | ·
CCn1c2ccccc2c2cc(NC(=O)CSc3nnc(-c4ccc(OC)c(OC)c4)n3N)ccc21 | -8.0% | 5.62µM* | · | -0.4 | 4.2%
Nc1ccc2c(c1)CN1C(=O)c3ccccc3C1=N2 | · | · | · | i | ·
Cc1ccc(CNC(=O)c2cc3c(s2)-c2ccccc2SC3)cc1 | · | -6.2% | 10.8% | 5.1 | 14.5%
Cn1c(N2CCCC2)nc2c1c(=O)n(Cc1ccc(Cl)cc1)c(=O)n2C | -1.2% | -5.8% | 12.6µM* | 0.2 | 1.3%
C=CCc1cccc2cc(C(=O)Nc3ccc(F)cc3)c(=O)oc12 | -12.0% | -1.2% | 8.3% | -0.5 | -4.8%
CCCC(=O)OC12CCCN(C1)/C(=C/c1ccc(Cl)cc1)C2 (stereo unspecified) | · | · | · | -4.2 | ·
C=CCn1c(SCC(=O)Nc2ccccc2-c2ccccc2)nnc1-c1ccccc1 | · | · | · | 0.5 | ·
SMILES | PLK1 PBD inh | GCN5L2 inh | GLS inh | PI4K2A block | VDR inh
COc1ccc(N2CCN(CC(O)COc3ccc(C(C)C)c(C)c3)CC2)cc1 (stereo unspecified) | · | 3.8% | 5.5% | -4.7 | -5.6%
NCCCC[C@H](NC(=O)[C@@H](Cc1ccccc1)NC(=O)[C@H](Cc1c[nH]c2ccccc12)NC(=O)[C@@H](CCCCN)NC(=O)[C@@H](Cc1c[nH]c2ccccc12)NC(=O)[C@@H](N)Cc1cnc[nH]1)C(N)=O | · | -21.0% | · | · | 1.4%
CC1=NN(c2ccc(Cl)c(C(=O)O)c2)C(=O)/C1=C\c1ccc(-c2ccc(C(=O)O)cc2)o1 | 8.44µM* | ? | ? | ? | -29.6%
CN(Cc1ccccc1)C(=S)Nc1cccnc1 | 21.2µM* | -6.2% | -8.3% | -14.5 | -14.9%
Cc1ccc(Cl)cc1NC(=S)Nn1cnnc1 | 10.6µM* | 4.2% | -13.5% | -0.3 | 79.4µM*
Cc1cccc(C)c1NC(=S)N(c1ccccc1)C(C)C | 29.9µM* | 24.5% | 14.1% | -2.8 | 7.2%
